{"source": "PubChem BioAssay (NCI)", "note": "Compounds without any hit were thinned out: in the full panel of roughly 83,000, 20% have a hit.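 Percent growth is the endpoint: 0 to 100 indicates growth inhibition (40 means 60% inhibition), 0 means no net growth, and negative values indicate cell death.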 The source made the active and inactive calls. Rule for the calls: active = growth percent below 10; inactive = the rest."}
{"test_system": "SN12C renal", "experiment": "NCI-60 one-dose screen, 48 h (100 = growth as untreated, 0 = no growth, -100 = all killed)", "settings": "10 µM unless noted"}
{"smiles": "COc1cc(-c2nn(-c3cccc(NC(=O)Nc4cc(C(F)(F)F)cc(C(F)(F)F)c4)c3)cc2-c2ccncc2)ccc1Cl", "growth": "-8.08% (active)"}
{"smiles": "COc1ccc(C(=O)c2cc(OC)c3c(c2)OCO3)cc1O", "growth": "31.4% (inactive)"}
{"smiles": "N#Cc1c(-c2ccccc2)nc(SCC(=O)N2CCN(c3ccccc3)CC2)[nH]c1=O", "growth": "110% (inactive)"}
{"smiles": "C=C1c2nc3ccccc3n2C=C(c2ccc(Cl)cc2)N1Cc1ccccc1", "growth": "95.1% (inactive)"}
{"smiles": "Cc1cc(C(C)(C)C)ccc1S", "growth": "100% (inactive)"}
{"smiles": "CCOC(=O)C1=C(C)NC(C)=C(C(=O)OCC)C1(C)C", "growth": "97% (inactive)"}
{"smiles": "COc1ccc(CNCCCN2C(=O)c3ccc4c5c(ccc(c35)C2=O)C(=O)N(CCCNCCCCNCCCN)C4=O)c(OC)c1OC", "growth": "-54.6% (active)"}
{"smiles": "O=C(Nc1ccncc1)C(=O)c1cn(S(=O)(=O)c2ccc(Br)cc2)c2ccccc12", "growth": "46.3% (inactive)"}
{"smiles": "O=C(/C=C/c1cc(-c2ccc3c(c2)OCO3)n[nH]1)c1ccc2c(c1)OCO2", "growth": "88.9% (inactive)"}
{"smiles": "CCCOC(=O)n1cccc1", "growth": "94.2% (inactive)"}
{"smiles": "CCN(CC)c1ccc(CNc2ccnc3ccccc23)cc1", "growth": "64% (inactive)"}
{"smiles": "COc1cccc(-c2cc3c(O)cc(C#N)cc3[nH]2)c1", "growth": "66.1% (inactive)"}
{"smiles": "C=C(C)[C@@H]1CC[C@]2(C(=O)N3CCNCC3)CC[C@]3(C)[C@H](CC[C@@H]4[C@@]5(C)C/C(=C/c6ccncc6)C(=O)C(C)(C)[C@@H]5CC[C@]43C)[C@@H]12", "growth": "106% (inactive)"}
{"smiles": "Fc1ccccc1-c1nc(-c2nc3cc(Cl)c(Cl)cc3[nH]2)c2ccccn12", "growth": "70.7% (inactive)"}
{"smiles": "COc1cc(-c2nn(C(=O)NS(=O)(=O)c3ccccc3)cc2-c2ccncc2)ccc1Cl", "growth": "82.4% (inactive)"}
{"smiles": "NC(=N\\N=C/c1ccc(O)cc1)/C(N)=N\\N=C/c1ccc(O)cc1", "growth": "74.2% (inactive)"}
{"smiles": "Cn1c(=O)c2[nH]c(C3CC=CCC3)nc2n(C)c1=O", "note": "(stereo unspecified)", "growth": "99.4% (inactive)"}
{"smiles": "C=C[C@@H]1C[C@H](O)Cc2cc(F)ccc2N1", "growth": "101% (inactive)"}
{"smiles": "O=C(O)Cc1cccc(=O)c(O)c1C(=O)O", "growth": "101% (inactive)"}
{"smiles": "c1ccc(-c2nnc(-c3ccccn3)s2)nc1", "growth": "114% (inactive)"}
{"smiles": "CC(C)CC1NC(C)(C)CO1", "note": "(stereo unspecified)", "growth": "112% (inactive)"}
{"smiles": "CC(C)(C)N1CCC1C(N)=O", "note": "(stereo unspecified)", "growth": "104% (inactive)"}
{"smiles": "COc1ccc(-c2cnnn2-c2nonc2-n2cccc2)cc1OC", "growth": "68.5% (inactive)"}
{"smiles": "O=C(O)C1CCCCN1c1nc(Cl)nc(Cl)n1", "note": "(stereo unspecified)", "growth": "103% (inactive)"}
{"smiles": "CCCCN(CCCC)C(=N)c1ccnc2ccccc12", "growth": "113% (inactive)"}
{"smiles": "O=S(=O)(NCCNc1nccc(-c2c(-c3cccc(O)c3)nc3sccn23)n1)c1ccc(F)cc1", "growth": "63.9% (inactive)"}
{"smiles": "COc1cc(-c2nn(-c3cccc(NC(=O)c4cccc(C(F)(F)F)c4)c3)cc2-c2ccncc2)ccc1Cl", "growth": "34.4% (inactive)"}
{"smiles": "Cc1ccc(Cc2c(C=O)nc(N)[nH]c2=O)c2ccccc12", "growth": "96.9% (inactive)"}
{"smiles": "Cn1cnc2c(N3CCN(C(=O)OCc4ccc5c(Cl)cc(Cl)c(O)c5n4)CC3)nc(Cl)nc21", "growth": "63% (inactive)"}
{"smiles": "COc1ccc(-c2c(N)n[nH]c2-c2cc(OC)c3c(c2)OCCO3)cc1", "growth": "88.7% (inactive)"}
{"smiles": "CCOC(=O)c1ccc2c(c1)c1c(C)c3cccnc3c(C)c1n2C", "growth": "33.8% (inactive)"}
{"smiles": "Cc1nc2ncccc2nc1Nc1ccc(S(=O)(=O)Nc2ccccn2)cc1", "growth": "93.7% (inactive)"}
{"smiles": "COc1ccc(C2=C(c3cc(OC)c(OC)c(OC)c3)C(=O)CC2)cc1", "growth": "26.4% (inactive)"}
{"test_system": "UO-31 renal", "experiment": "NCI-60 one-dose screen, 48 h (100 = growth as untreated, 0 = no growth, -100 = all killed)", "settings": "10 µM unless noted"}
{"smiles": "COc1cc(-c2nn(-c3cccc(NC(=O)Nc4cc(C(F)(F)F)cc(C(F)(F)F)c4)c3)cc2-c2ccncc2)ccc1Cl", "growth": "-29.2% (active)"}
{"smiles": "COc1ccc(C(=O)c2cc(OC)c3c(c2)OCO3)cc1O", "growth": "46.6% (inactive)"}
{"smiles": "CCOC(=O)NNC(=S)Nc1ccccc1", "growth": "89.4% (inactive)"}
{"smiles": "N#Cc1c(-c2ccccc2)nc(SCC(=O)N2CCN(c3ccccc3)CC2)[nH]c1=O", "growth": "87.6% (inactive)"}
{"smiles": "C=C1c2nc3ccccc3n2C=C(c2ccc(Cl)cc2)N1Cc1ccccc1", "growth": "48.2% (inactive)"}
{"smiles": "Cc1cc(C(C)(C)C)ccc1S", "growth": "90.3% (inactive)"}
{"smiles": "CCOC(=O)C1=C(C)NC(C)=C(C(=O)OCC)C1(C)C", "growth": "100% (inactive)"}
{"smiles": "COc1ccc(CNCCCN2C(=O)c3ccc4c5c(ccc(c35)C2=O)C(=O)N(CCCNCCCCNCCCN)C4=O)c(OC)c1OC", "growth": "51.4% (inactive)"}
{"smiles": "NNc1cccc(/C=C/c2ccccc2)cc1=O", "growth": "24.9% (inactive)"}
{"smiles": "O=C(Nc1ccncc1)C(=O)c1cn(S(=O)(=O)c2ccc(Br)cc2)c2ccccc12", "growth": "52.7% (inactive)"}
{"smiles": "O=C(/C=C/c1cc(-c2ccc3c(c2)OCO3)n[nH]1)c1ccc2c(c1)OCO2", "growth": "74.5% (inactive)"}
{"smiles": "CCN(CC)c1ccc(CNc2ccnc3ccccc23)cc1", "growth": "31.6% (inactive)"}
{"smiles": "COc1cccc(-c2cc3c(O)cc(C#N)cc3[nH]2)c1", "growth": "106% (inactive)"}
{"smiles": "C=C(C)[C@@H]1CC[C@]2(C(=O)N3CCNCC3)CC[C@]3(C)[C@H](CC[C@@H]4[C@@]5(C)C/C(=C/c6ccncc6)C(=O)C(C)(C)[C@@H]5CC[C@]43C)[C@@H]12", "growth": "90.3% (inactive)"}
{"smiles": "Fc1ccccc1-c1nc(-c2nc3cc(Cl)c(Cl)cc3[nH]2)c2ccccn12", "growth": "62.6% (inactive)"}
{"smiles": "O=[N+]([O-])c1cc(Cl)c2[nH]c3c(Cl)cc([N+](=O)[O-])cc3c2c1", "growth": "-13.9% (active)"}
{"smiles": "COc1cc(-c2nn(C(=O)NS(=O)(=O)c3ccccc3)cc2-c2ccncc2)ccc1Cl", "growth": "69.7% (inactive)"}
{"smiles": "COc1cc(NCCCCCN)c2ncccc2c1", "growth": "86.9% (inactive)"}
{"smiles": "NC(=N\\N=C/c1ccc(O)cc1)/C(N)=N\\N=C/c1ccc(O)cc1", "growth": "28.5% (inactive)"}
{"smiles": "Cn1c(=O)c2[nH]c(C3CC=CCC3)nc2n(C)c1=O", "note": "(stereo unspecified)", "growth": "72.3% (inactive)"}
{"smiles": "O=C(/C=C/c1ccccc1)c1cccc(O)c1", "growth": "72.6% (inactive)"}
{"smiles": "C=C[C@@H]1C[C@H](O)Cc2cc(F)ccc2N1", "growth": "103% (inactive)"}
{"smiles": "O=C(O)Cc1cccc(=O)c(O)c1C(=O)O", "growth": "84.2% (inactive)"}
{"smiles": "O=C(O)COc1ccc(-c2cssc2=S)cc1", "growth": "88.9% (inactive)"}
{"smiles": "c1ccc(-c2nnc(-c3ccccn3)s2)nc1", "growth": "76.3% (inactive)"}
{"smiles": "CC(C)CC1NC(C)(C)CO1", "note": "(stereo unspecified)", "growth": "90.2% (inactive)"}
{"smiles": "CC(C)(C)N1CCC1C(N)=O", "note": "(stereo unspecified)", "growth": "131% (inactive)"}
{"smiles": "COc1ccc(-c2cnnn2-c2nonc2-n2cccc2)cc1OC", "growth": "72.2% (inactive)"}
{"smiles": "O=C(O)C1CCCCN1c1nc(Cl)nc(Cl)n1", "note": "(stereo unspecified)", "growth": "98.1% (inactive)"}
{"smiles": "CCCCN(CCCC)C(=N)c1ccnc2ccccc12", "growth": "89.7% (inactive)"}
{"smiles": "O=S(=O)(NCCNc1nccc(-c2c(-c3cccc(O)c3)nc3sccn23)n1)c1ccc(F)cc1", "growth": "83.4% (inactive)"}
{"smiles": "COc1cc(-c2nn(-c3cccc(NC(=O)c4cccc(C(F)(F)F)c4)c3)cc2-c2ccncc2)ccc1Cl", "growth": "25.1% (inactive)"}
{"smiles": "Cc1ccc(Cc2c(C=O)nc(N)[nH]c2=O)c2ccccc12", "growth": "81.2% (inactive)"}
{"smiles": "Cn1cnc2c(N3CCN(C(=O)OCc4ccc5c(Cl)cc(Cl)c(O)c5n4)CC3)nc(Cl)nc21", "growth": "48.2% (inactive)"}
{"smiles": "COc1ccc(-c2c(N)n[nH]c2-c2cc(OC)c3c(c2)OCCO3)cc1", "growth": "92% (inactive)"}
{"smiles": "CCOC(=O)c1ccc2c(c1)c1c(C)c3cccnc3c(C)c1n2C", "growth": "32% (inactive)"}
{"smiles": "Cc1nc2ncccc2nc1Nc1ccc(S(=O)(=O)Nc2ccccn2)cc1", "growth": "61.5% (inactive)"}
{"smiles": "COc1ccc(C2=C(c3cc(OC)c(OC)c(OC)c3)C(=O)CC2)cc1", "growth": "46.2% (inactive)"}
